MPTP inh = mitochondrial permeability transition pore inhibitors, primary screen, biochemical, isolated mouse mitochondria, absorbance; Ca2+ swelling absorbance, 30 min; inhibition, % at 10 µM; hit rate 1.4% among 360,000; AID 602449, 2012;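 active = inhibition of 50% or more, scaled per plate between neutral and stimulator controls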
Beta apoptosis = inhibitors of cytokine-induced beta cell apoptosis, primary screen, luminescence; INS-1E cytokine-induced death, ATP luminescence, 48 h; percent of positive-control rescue, neutral wells zero; protection from apoptosis, % (no concentration beside the values); hit rate 0.8% among 300,000; AID 435005, 2010;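 active = Every replicate reaches about 75%, or at least half do and their mean reaches it too, limit read from the data; inconclusive = At least half of replicates reach the limit but their mean does not; inactive = Under half of replicates reach the limit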;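 note: higher means more ATP so stronger rescue from cytokine killing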
Mdm2 MdmX PPI = inhibitors of human Mdm2-MdmX association, primary screen, cell-based, luminescence, split luciferase, SaOS-2, uHTS. AID 485346, 2010. hit rate 3% among 330,000. Protein Mdm4 (Homo sapiens) + E3 ubiquitin-protein ligase Mdm2 (Homo sapiens), …. SaOS-2 split-luciferase Mdm2/MdmX complementation. inhibition, % at 8 µM;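 active = inhibition of at least 50% at 8 µM in the primary screen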
Target sequence (O15151 whole entry, looked up): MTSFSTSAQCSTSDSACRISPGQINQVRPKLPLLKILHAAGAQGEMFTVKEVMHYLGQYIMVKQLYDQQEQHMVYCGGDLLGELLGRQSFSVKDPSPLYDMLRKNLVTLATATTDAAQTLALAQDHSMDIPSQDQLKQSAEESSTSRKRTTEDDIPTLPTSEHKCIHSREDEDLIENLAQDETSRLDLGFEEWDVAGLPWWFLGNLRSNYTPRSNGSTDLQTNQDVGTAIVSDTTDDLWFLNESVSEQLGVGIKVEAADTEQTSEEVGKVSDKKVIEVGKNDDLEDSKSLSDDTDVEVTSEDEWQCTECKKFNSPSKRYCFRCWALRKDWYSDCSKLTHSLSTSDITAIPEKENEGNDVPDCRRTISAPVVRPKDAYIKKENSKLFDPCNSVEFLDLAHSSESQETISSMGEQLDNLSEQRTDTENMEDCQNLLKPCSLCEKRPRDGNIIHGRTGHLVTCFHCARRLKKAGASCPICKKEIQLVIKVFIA
Target sequence (Q00987 whole entry, looked up): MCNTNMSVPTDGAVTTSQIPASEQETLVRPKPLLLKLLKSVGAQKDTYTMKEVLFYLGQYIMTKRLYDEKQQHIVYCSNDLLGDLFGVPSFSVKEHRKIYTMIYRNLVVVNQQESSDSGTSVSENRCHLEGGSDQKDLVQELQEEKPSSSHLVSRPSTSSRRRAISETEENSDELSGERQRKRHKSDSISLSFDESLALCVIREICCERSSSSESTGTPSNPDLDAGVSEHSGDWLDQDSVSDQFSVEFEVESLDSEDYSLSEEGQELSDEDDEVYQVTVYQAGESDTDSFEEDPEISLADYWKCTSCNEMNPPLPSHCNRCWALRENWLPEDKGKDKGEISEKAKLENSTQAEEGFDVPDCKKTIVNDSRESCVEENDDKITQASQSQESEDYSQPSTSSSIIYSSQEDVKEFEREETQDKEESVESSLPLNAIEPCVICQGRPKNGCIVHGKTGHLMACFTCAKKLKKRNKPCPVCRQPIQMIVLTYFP
CSC inhib = cancer stem cell viability inhibitors, primary screen, luminescence; cancer stem cell-like cells viability; inhibition, % at 7.5 µM; AID 2717, 2010; hit rate 1.1% among 300,000; in the data active = inhibition above about 75%; inconclusive = no clear call, values can overlap the other calls; tested in HMLE shEcad cells
SKKanGAS inh = S. pyogenes SKKanGAS growth inhibitors in kanamycin, primary screen, streptokinase expression inhibitor project, SKKanGAS strain, BacTiter-Glo luminescence. 6 h. inhibition, % at 7.5 µM. hit rate 1.3% among 300,000. AID 1662, 2009;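 active = mean replicate score, as percent of positive control median, at least 50; inconclusive = mean below 50 but one replicate at or above 50; inactive = mean and every replicate below 50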;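 note: strain carries kanamycin resistance gene driven by streptokinase promoter and grows in 40 µg/ml kanamycin; loss of luminescence reflects streptokinase promoter inhibition or plain growth inhibition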
NR3A LBD binder = binders of NR3A ligand-binding domain, primary screen, biophysical, differential scanning fluorimetry, uHTS. Glutamate receptor ionotropic, NMDA 3A (GRIN3A) ligand-binding domain. NR3A LBD differential scanning fluorimetry, Tm shift; 0% = protein alone, 100% = glycine-bound protein. Tm shift relative to glycine control, % at 25 µM. hit rate 2.5% among 340,000. AID 1259313, 2017;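 active = melting temperature shift of at least 10% of the positive control shift, at one fixed dose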
Mdm2 MdmX conf = Mdm2-MdmX complex disruptors, retested hits, confirmation, luminescence, single concentration. shares compounds with Mdm2 MdmX PPI. Mdm2-MdmX binding, luminescent assay. inhibition, % at 8 µM. hit rate 55% among 10,000; in the data active = inhibition above about 40%
Full FLuc ctr = full-length luciferase signal inhibition, confirmation, counter-screen for Mdm2/MdmX interaction inhibitor project, cell-based, single concentration, SaOS-2. shares compounds with Mdm2 MdmX PPI. SaOS-2 full-length luciferase counterscreen, luminescence. inhibition, % at 8 µM. hit rate 77% among 6,200. AID 504607, 2011;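 active = mean inhibition at 8 µM reaching about 37%, which flags the compound as non-specific, limit read from the data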;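 note: p53-null SaOS-2 cells with luciferase driven by a doxycycline-inducible promoter; compound on cells about two nights before reading with doxycycline added after day one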
Hits are given with their value; n = inactive; u = inconclusive; x = not tested or not shown. Rows were chosen to be rich in hits. Some 6.9% of all compounds tested hit in one or more screens of this group.

SMILES	MPTP inh	Beta apoptosis	Mdm2 MdmX PPI	CSC inhib	SKKanGAS inh	NR3A LBD binder	Mdm2 MdmX conf	others
Cc1cc2nc(CCN3CCOCC3)n(S(=O)(=O)c3ccc(C(C)(C)C)cc3)c2cc1C	n	n	52.1	n	n	n	n
Cc1sc(NC(=O)Cc2ccc3c(c2)OCO3)nc1-c1ccc2c(c1)CCN2C(=O)c1ccccc1F	n	n	53.8	n	n	n	n
COc1ccc(NC(=O)C(=O)NCC(=O)Nc2cc(OC)ccc2OC)cc1	n	n	n	n	n	n	x
CCCc1nc(SCC(=O)N2c3ccccc3CC2C)c2c(C)c(C)sc2n1 (centres undefined)	n	n	65.9	n	n	n	n
COc1cc(-n2c(=O)c3ccccc3n(CC(=O)c3ccc(F)cc3)c2=O)cc(OC)c1OC	n	n	n	n	n	n	x
CCCCNC(=O)c1nc(C2CCN(S(=O)(=O)c3ccc(F)c(F)c3)CC2)oc1-c1ccccc1	n	x	x	x	x	x	x
Cc1cc(C)cc(NC(=O)CCn2c(=S)[nH]c3ccccc3c2=O)c1	n	n	64.6	n	n	n	n
Cc1cc(C)n(-c2nc3ccccc3[nH]c2=O)n1	n	n	n	n	n	n	x
O=C(N/N=C/c1cc(Br)cc(Br)c1O)c1cccc(N2CCCC2=O)c1	n	n	58	n	88	n	50	Full FLuc ctr=n
N#Cc1cc(-c2ccccc2)oc1/N=C/c1ccccc1O	n	n	53	x	n	18	57	Full FLuc ctr=105
O=C(NCc1ccco1)c1cccc2c1C(=O)c1ccc(/C=C/c3ccccc3)cc1S2(=O)=O	n	n	53	n	x	n	47	Full FLuc ctr=69
O=C(N/N=C/c1cccs1)c1[nH]ncc1Br	n	n	n	n	n	n	x
NC(=O)NOCc1ccc(Cl)cc1Cl	n	n	n	n	n	n	x
CCOC(=O)c1ccc(OC(=O)CCCCCN=C(N)N)cc1	n	x	n	n	n	n	x
CCOC(=O)C(C)(C)N(Cc1ccc(Cl)cc1)S(=O)(=O)c1ccc(Cl)c([N+](=O)[O-])c1	x	n	95.3	109.4	n	x	81.2	Full FLuc ctr=50.0
CC(C)c1ccc(S(=O)(=O)N2CCCCC2)cc1	n	n	n	n	n	n	x
COc1ccccc1N1CCN(C2CCC(C)CC2)CC1 (centres undefined)	n	n	n	n	n	n	x
Cc1ccc(C2=NN(C(=O)CCl)C(c3ccco3)C2)o1 (centres undefined)	n	x	100	x	n	n	99	Full FLuc ctr=58
COc1ccc(NC(=O)c2cc(-c3cc(Cl)ccc3OC)n[nH]2)cc1OC	n	x	x	x	x	x	x
CCCCC1CCC(C(=O)N(CC(C)C)c2c(N)n(Cc3ccccc3)c(=O)[nH]c2=O)CC1 (centres undefined)	x	84.6	96.9	90.8	n	n	n
COC(=O)[C@@]12CCCCN1[C@H](c1ccc(-c3ccc(Cl)c(Cl)c3)cc1)[C@H]1C(=O)N(C)C(=O)[C@H]12	n	n	67	x	x	n	n
CCOc1ccc(NC(=S)NN(C)C(=S)Nc2ccc(OCC)cc2)cc1	n	n	n	n	n	n	x
COc1ccc(C(=O)NCC(=O)N2CCC(Cc3ccccc3)CC2)cc1OC	n	x	n	x	x	n	x
N#Cc1ccccc1S(=O)(=O)N1CCN(C(=O)C2CCC2)CC1	n	n	n	n	n	n	x
Cc1ccc2nc(-c3ccccc3)cc(C(=O)N(C)CC(=O)Nc3ccccc3Br)c2c1	n	n	53	x	n	n	n
SMILES	MPTP inh	Beta apoptosis	Mdm2 MdmX PPI	CSC inhib	SKKanGAS inh	NR3A LBD binder	Mdm2 MdmX conf	others
O=C(COC(=O)C1(c2ccc(Cl)cc2)CCCC1)NCc1ccco1	n	n	n	n	n	n	x
O=C1OCCC1Sc1nnc(-c2ccc(Cl)cc2Cl)o1 (centres undefined)	n	n	77	n	n	n	62	Full FLuc ctr=49
COc1ccc(-c2ccc(C#N)c(SCC(=O)Nc3sc4c(c3C#N)CCC4)n2)cc1OC	n	n	97	n	n	n	63	Full FLuc ctr=102
Cc1cc2cc(C#N)c(N3CCN(S(C)(=O)=O)CC3)nc2cc1C	n	n	n	n	n	n	x
CC(=O)c1ccc(NC(=O)CN2CCN(S(=O)(=O)c3ccc4c(c3)OCCO4)CC2)cc1	n	x	x	x	x	x	x
O=C(ONC(=O)C1C2C=CC(C2)C1C(=O)NOC(=O)c1ccccc1)c1ccccc1 (centres undefined)	n	x	x	x	x	n	x
COc1ccccc1C/C(N)=N/OC(=O)c1cccs1	n	x	50.5	x	n	n	n
Cc1nnc(SCCC(=O)Nc2ccc(F)cc2)s1	n	n	n	n	n	n	x
O=c1[nH]c(=O)n(C2CC(O)C(CO)O2)cc1Br (centres undefined)	n	x	x	x	x	n	x
Cc1cc(-c2nc(C)c(-c3nnc(SCC(=O)Nc4cc(Cl)cc(Cl)c4)n3C)s2)no1	n	n	n	n	n	n	x
Cc1ccc(NC(=O)CCn2nc([N+](=O)[O-])cc2C)nc1	n	n	n	n	n	n	x
Cc1ccc(-c2cc(C(F)F)nc3sc4c(=O)[nH]cnc4c23)cc1	n	n	70.9	n	x	n	n
CC(=O)c1cccc(NS(=O)(=O)c2cc(-c3cnc(C4CC4)o3)ccc2C)c1	n	n	56.7	u	n	n	60.5	Full FLuc ctr=61.4
O=C(COc1ccc(Cl)cc1)NCCCNC(=O)c1ccncc1	n	n	n	x	n	n	x
O=C(CN1CC(c2ccccc2)CC1=O)N/N=C/c1cc(Br)ccc1O (centres undefined)	n	n	62	n	79	n	65	Full FLuc ctr=43
COc1cccc(N2CCN(c3ncnc4c3cnn4-c3ccc(C)cc3C)CC2)c1	n	n	89.5	n	n	n	100.2	Full FLuc ctr=n
CC(=O)c1c(N2CCN(C(=O)c3ccco3)CC2)nc(=S)n(-c2ccccc2)c1C	n	n	n	n	n	n	x
COc1ccc(-n2c(SCC(=O)Nc3ccc(NC(C)=O)cc3)nc3ccccc3c2=O)cc1	n	x	n	x	n	n	x
CC1CCN(CC(CS(=O)(=O)c2ccc([N+](=O)[O-])cc2)N2CCC(C)CC2)CC1 (centres undefined)	n	n	100	u	n	n	100	Full FLuc ctr=50
COc1ccc(OCc2cc(=O)[nH]c3ccccc23)cc1	n	n	n	n	n	n	x

Screening results: PubChem, several laboratories
